From PMC7862700, “An all-to-all approach to the identification of sequence-specific readers for epigenetic DNA modifications on cytosine”

Experiments:
Test in all cases: DAPPL (digital affinity profiling via proximity ligation, sequencing); 10 mM Tris-HCl pH 7.5, 50 mM NaCl, 1 mM DTT, 4% glycerol, room temperature, 30 min; GST-TFs on glutathione beads, 16-mer random dsDNA library, 0.1% formaldehyde crosslink after washing; high values mean tight binding
Conditions in all cases: protein: recombinant; tags: N-terminal GST; dsDNA, one strand shown
[1] = target: T1, ELK1 (Homo sapiens, UniProt P19419 1-428)
T1 sequence: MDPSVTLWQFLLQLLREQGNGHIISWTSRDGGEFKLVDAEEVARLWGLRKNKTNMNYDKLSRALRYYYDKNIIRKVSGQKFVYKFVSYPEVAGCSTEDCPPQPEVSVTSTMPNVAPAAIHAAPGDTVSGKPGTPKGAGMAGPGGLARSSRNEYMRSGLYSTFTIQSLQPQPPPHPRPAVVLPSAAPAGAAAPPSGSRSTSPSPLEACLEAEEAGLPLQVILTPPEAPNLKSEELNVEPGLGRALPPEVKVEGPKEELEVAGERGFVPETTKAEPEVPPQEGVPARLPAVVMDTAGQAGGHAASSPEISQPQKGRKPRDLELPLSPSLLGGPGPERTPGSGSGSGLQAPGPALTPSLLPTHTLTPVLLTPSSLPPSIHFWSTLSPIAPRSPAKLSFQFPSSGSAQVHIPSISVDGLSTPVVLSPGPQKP
How it was run: (§1)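 Pools were built from human transcription factors expressed in yeast as GST fusions, captured on glutathione beads and DNA-barcoded, along with a tag-only sample. Incubation with 200 nmole of a 16-mer random double-stranded DNA library lasted 30 min at room temperature in Tris/NaCl/DTT/glycerol buffer, and was followed by washing, 0.1% formaldehyde crosslinking, proximity ligation, PCR amplification and Illumina NextSeq500 sequencing. Binding signal is the quotient of each hexamer's read frequency for a factor and its frequency for the tag-only sample.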

[2] = target: T2, GABPA (Homo sapiens, UniProt Q06546 1-454)
T2 sequence: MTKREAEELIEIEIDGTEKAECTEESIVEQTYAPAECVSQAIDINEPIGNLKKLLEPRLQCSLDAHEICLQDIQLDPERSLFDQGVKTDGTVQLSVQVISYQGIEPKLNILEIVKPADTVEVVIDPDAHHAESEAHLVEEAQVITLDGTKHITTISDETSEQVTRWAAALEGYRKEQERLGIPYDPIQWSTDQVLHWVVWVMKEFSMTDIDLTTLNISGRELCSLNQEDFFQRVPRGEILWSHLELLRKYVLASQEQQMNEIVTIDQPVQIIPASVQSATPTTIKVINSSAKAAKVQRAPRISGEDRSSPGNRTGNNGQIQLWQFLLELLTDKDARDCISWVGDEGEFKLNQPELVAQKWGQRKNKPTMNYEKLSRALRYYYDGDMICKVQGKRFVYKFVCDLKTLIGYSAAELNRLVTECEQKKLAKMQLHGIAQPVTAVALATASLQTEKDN
How it was run: as §1

[3] = target: T3, ERG (Homo sapiens, UniProt P11308 1-479)
T3 sequence: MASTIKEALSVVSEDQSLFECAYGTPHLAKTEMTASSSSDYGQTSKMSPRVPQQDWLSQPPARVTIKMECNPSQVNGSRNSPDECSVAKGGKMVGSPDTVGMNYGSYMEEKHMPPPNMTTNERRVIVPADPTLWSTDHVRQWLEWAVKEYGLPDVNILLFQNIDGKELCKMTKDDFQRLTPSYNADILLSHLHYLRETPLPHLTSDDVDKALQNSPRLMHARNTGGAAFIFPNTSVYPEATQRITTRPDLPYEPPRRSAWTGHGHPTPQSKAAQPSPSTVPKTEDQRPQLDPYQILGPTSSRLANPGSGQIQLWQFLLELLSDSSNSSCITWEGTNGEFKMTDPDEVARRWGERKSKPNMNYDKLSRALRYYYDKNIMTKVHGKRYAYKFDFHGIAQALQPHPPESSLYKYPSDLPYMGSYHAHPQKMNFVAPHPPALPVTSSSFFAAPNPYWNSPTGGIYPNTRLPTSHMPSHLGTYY
How it was run: as §1

[4] = target: ELF1 (Homo sapiens, UniProt P32519 1-619)
Chain of ELF1 (P32519 whole entry): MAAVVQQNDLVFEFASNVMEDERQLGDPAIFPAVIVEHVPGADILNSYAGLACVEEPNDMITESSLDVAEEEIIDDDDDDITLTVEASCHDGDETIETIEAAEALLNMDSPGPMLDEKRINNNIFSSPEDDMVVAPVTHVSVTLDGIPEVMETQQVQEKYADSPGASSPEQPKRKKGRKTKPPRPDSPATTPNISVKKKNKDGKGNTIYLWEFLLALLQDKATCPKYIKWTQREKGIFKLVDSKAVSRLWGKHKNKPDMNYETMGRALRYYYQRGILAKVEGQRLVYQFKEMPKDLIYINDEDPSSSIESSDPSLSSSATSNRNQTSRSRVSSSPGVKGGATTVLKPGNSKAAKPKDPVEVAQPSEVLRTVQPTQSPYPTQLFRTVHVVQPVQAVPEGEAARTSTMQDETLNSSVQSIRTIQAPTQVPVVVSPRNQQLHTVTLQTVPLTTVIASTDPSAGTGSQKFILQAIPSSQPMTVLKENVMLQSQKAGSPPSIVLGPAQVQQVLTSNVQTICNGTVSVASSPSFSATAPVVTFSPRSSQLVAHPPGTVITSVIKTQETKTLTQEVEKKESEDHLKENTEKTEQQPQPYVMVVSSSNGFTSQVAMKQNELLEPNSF
How it was run: as §1

[5] = target: T4, EHF (Homo sapiens, UniProt Q9NZC4 1-300)
T4 sequence: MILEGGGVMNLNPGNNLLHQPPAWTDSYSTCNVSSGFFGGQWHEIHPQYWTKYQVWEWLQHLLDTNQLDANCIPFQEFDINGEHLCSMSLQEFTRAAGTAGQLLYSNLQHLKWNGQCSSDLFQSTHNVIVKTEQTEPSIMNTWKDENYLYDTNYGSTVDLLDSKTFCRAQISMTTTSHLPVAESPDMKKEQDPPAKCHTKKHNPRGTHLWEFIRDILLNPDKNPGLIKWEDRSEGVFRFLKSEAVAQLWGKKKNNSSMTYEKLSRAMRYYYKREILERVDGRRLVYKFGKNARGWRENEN
How it was run: as §1

[6] = target: SPIB (Homo sapiens, UniProt Q01892 1-262)
Chain of SPIB (Q01892 whole entry): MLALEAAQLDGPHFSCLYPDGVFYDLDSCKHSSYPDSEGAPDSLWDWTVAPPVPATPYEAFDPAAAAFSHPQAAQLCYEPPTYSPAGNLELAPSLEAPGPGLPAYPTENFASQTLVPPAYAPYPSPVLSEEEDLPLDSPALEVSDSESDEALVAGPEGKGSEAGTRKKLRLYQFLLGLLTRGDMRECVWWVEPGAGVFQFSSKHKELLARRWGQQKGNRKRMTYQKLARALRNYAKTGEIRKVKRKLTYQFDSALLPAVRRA
How it was run: as §1

[7] = target: T5, FEV (Homo sapiens, UniProt Q99581 1-238)
T5 sequence: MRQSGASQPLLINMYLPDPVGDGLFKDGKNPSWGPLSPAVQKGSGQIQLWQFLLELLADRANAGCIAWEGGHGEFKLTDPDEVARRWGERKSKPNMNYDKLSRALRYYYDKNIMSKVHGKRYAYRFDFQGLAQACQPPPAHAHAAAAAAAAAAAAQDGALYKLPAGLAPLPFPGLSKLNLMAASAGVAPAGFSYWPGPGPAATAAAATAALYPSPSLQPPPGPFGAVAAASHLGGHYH
How it was run: as §1

[8] = target: ETV5 (Homo sapiens, UniProt P41161 1-510)
Chain of ETV5 (P41161 whole entry): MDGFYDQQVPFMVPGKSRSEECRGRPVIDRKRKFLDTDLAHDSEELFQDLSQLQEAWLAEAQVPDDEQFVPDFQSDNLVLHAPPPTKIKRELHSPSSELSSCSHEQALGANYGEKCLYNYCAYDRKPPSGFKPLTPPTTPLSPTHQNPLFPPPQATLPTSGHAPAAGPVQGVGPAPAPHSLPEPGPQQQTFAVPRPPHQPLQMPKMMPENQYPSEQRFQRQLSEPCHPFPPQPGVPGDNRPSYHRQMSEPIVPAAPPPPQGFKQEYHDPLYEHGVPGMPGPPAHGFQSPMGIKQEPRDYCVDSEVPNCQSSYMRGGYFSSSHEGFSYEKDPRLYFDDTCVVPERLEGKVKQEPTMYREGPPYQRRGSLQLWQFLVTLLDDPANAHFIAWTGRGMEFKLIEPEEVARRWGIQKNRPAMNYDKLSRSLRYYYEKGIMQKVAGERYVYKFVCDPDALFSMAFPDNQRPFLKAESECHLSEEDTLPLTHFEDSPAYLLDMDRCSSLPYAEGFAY
How it was run: as §1

[9] = target: ELF4 (Homo sapiens, UniProt Q99607 1-663)
Chain of ELF4 (Q99607 whole entry): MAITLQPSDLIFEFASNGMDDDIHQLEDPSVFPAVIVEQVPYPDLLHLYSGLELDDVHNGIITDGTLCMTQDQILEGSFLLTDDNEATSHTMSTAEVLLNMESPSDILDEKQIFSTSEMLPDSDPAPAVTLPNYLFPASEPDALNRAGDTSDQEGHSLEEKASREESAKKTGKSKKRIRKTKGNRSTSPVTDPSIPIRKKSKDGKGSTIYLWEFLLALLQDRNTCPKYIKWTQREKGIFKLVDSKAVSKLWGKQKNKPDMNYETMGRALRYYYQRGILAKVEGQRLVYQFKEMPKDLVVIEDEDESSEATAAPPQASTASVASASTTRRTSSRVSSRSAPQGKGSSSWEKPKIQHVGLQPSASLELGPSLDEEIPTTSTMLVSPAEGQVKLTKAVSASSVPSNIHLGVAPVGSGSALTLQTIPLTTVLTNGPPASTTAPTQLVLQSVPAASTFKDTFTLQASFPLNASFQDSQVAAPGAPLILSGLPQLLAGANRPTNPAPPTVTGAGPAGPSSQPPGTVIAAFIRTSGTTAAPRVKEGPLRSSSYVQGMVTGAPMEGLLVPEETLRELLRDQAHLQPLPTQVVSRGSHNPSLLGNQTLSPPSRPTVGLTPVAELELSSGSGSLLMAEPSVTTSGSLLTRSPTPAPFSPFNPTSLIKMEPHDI
How it was run: as §1

[10] = target: T6, ETV3L (Homo sapiens, UniProt Q6ZN32 1-361)
T6 sequence: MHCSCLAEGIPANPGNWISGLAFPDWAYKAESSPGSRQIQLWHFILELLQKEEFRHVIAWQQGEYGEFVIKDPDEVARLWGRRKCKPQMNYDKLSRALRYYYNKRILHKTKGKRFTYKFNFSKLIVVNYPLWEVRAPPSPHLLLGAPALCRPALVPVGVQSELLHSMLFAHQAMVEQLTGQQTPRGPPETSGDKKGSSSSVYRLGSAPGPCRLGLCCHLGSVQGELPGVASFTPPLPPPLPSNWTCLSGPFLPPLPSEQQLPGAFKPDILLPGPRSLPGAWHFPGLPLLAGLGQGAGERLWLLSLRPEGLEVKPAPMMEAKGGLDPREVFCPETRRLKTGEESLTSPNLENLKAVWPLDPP
How it was run: as §1

[11] = target: T7, ETS2 (Homo sapiens, UniProt P15036 1-469)
T7 sequence: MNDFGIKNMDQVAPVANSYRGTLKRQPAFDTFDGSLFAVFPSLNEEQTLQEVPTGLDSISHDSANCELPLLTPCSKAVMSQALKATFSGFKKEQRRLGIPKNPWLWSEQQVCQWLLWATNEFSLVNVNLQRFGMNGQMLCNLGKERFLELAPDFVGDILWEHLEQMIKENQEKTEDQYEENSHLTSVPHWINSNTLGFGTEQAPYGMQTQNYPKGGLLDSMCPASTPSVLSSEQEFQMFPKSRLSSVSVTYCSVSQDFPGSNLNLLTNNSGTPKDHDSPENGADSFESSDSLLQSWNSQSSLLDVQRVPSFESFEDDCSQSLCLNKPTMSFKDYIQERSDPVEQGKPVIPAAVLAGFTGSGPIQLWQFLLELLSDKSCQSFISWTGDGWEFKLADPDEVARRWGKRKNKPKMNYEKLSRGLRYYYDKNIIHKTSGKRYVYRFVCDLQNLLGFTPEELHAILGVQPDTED
How it was run: as §1

[12] = target: T8, SPDEF (Homo sapiens, UniProt O95238 1-335)
T8 sequence: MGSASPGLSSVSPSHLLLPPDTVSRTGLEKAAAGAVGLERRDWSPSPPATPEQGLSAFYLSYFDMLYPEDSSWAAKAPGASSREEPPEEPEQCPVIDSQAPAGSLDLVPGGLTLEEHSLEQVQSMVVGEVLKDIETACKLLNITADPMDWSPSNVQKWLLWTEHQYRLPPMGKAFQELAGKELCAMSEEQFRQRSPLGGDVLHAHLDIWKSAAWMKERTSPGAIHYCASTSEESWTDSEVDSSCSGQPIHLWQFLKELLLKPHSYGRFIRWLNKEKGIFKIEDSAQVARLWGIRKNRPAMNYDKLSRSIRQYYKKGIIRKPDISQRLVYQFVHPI
How it was run: as §1

[13] = target: T9, ETV3 (Homo sapiens, UniProt P41162-2 1-143)
T9 sequence: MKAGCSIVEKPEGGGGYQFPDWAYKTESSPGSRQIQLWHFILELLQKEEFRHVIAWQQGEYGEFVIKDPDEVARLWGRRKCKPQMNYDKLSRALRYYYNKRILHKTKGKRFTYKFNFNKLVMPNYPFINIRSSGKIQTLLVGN
How it was run: as §1

[14] = target: ETV6 (Homo sapiens, UniProt P41212 1-452)
Chain of ETV6 (P41212 whole entry): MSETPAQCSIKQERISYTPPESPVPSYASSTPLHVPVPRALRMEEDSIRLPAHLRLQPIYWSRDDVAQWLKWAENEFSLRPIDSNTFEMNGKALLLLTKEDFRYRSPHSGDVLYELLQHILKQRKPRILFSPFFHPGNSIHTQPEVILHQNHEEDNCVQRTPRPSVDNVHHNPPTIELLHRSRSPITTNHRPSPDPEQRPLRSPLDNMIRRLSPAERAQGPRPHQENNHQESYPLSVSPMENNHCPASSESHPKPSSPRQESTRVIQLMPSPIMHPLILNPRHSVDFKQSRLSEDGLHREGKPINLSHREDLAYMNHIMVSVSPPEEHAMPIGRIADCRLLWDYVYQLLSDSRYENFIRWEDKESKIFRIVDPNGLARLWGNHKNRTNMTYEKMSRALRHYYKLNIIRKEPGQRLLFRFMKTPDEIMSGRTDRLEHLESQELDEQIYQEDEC
How it was run: as §1

[15] = target: T10, ELK4 (Homo sapiens, UniProt P28324-2 1-405)
T10 sequence: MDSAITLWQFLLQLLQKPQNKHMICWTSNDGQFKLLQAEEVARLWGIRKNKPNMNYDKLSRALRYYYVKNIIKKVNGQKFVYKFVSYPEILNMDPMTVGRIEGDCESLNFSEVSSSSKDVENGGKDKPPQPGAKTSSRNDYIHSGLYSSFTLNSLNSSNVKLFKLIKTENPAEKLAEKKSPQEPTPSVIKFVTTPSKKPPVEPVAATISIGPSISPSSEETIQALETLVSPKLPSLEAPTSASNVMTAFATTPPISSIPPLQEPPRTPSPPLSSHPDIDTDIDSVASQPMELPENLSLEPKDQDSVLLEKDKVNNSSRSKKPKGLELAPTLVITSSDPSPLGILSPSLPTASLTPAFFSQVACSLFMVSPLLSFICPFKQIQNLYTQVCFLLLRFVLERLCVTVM
How it was run: as §1

[16] = target: ETV1 (Homo sapiens, UniProt P50549 1-477)
Chain of ETV1 (P50549 whole entry): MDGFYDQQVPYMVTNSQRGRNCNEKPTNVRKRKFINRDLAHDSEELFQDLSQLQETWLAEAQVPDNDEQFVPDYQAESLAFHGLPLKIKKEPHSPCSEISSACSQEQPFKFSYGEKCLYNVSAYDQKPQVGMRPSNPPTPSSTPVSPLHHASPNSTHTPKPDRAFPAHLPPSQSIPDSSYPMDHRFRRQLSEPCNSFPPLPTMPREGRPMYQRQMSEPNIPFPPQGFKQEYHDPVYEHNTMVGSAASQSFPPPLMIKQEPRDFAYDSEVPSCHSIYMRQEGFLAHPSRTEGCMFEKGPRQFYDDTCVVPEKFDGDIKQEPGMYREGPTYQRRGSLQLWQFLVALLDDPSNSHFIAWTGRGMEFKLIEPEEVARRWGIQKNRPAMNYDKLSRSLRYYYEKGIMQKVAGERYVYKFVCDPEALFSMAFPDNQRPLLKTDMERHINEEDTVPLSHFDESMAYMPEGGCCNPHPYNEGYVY
How it was run: as §1

[17] = target: T11, ERF (Homo sapiens, UniProt P50548 1-548)
T11 sequence: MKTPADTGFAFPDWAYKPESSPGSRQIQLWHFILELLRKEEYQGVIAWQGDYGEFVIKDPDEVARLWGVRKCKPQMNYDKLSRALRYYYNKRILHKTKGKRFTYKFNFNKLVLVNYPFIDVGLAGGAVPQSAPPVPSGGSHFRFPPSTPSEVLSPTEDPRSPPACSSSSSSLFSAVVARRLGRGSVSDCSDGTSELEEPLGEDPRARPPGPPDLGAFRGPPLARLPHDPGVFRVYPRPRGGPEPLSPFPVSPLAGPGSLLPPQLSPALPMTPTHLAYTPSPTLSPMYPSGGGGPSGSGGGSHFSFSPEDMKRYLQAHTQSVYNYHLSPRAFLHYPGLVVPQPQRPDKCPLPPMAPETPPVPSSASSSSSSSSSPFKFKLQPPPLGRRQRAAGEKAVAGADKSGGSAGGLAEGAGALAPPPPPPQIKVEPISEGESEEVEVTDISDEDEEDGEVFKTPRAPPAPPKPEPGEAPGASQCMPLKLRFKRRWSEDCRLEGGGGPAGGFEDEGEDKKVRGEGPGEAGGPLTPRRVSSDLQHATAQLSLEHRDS
How it was run: as §1

[18] = target: T12, ETV7 (Homo sapiens, UniProt Q9Y603 1-341)
T12 sequence: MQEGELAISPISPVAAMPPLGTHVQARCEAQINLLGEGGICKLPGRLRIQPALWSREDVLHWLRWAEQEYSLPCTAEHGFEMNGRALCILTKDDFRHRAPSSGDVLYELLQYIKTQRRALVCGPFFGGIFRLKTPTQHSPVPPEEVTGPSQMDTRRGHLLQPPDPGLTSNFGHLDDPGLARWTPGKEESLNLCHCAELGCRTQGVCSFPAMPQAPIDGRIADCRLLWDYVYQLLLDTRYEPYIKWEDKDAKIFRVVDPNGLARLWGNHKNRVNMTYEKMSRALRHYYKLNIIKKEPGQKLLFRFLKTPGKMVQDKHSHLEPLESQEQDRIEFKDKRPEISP
How it was run: as §1

Sequence | binding signal [1] | binding signal [2] | binding signal [3] | binding signal [4] | binding signal [5] | binding signal [6] | binding signal [7] | binding signal [8] | binding signal [9] | binding signal [10] | binding signal [11] | binding signal [12] | binding signal [13] | binding signal [14] | binding signal [15] | binding signal [16] | binding signal [17] | binding signal [18]
AGGACC | 1.07 fold enrichment (6-mer frequency, TF over GST control) | 1.07 fold enrichment (6-mer frequency, TF over GST control) | 1.09 fold enrichment (6-mer frequency, TF over GST control) | 1.06 fold enrichment (6-mer frequency, TF over GST control) | 1.02 fold enrichment (6-mer frequency, TF over GST control) | 1.05 fold enrichment (6-mer frequency, TF over GST control) | 1.07 fold enrichment (6-mer frequency, TF over GST control) | 1.04 fold enrichment (6-mer frequency, TF over GST control) | 1.06 fold enrichment (6-mer frequency, TF over GST control) | 1.07 fold enrichment (6-mer frequency, TF over GST control) | 1.04 fold enrichment (6-mer frequency, TF over GST control) | 1.06 fold enrichment (6-mer frequency, TF over GST control) | 1.03 fold enrichment (6-mer frequency, TF over GST control) | 1.02 fold enrichment (6-mer frequency, TF over GST control) |  |  |  | 
GGTGGT | 1.03 fold enrichment (6-mer frequency, TF over GST control) |  | 1.12 fold enrichment (6-mer frequency, TF over GST control) | 1.01 fold enrichment (6-mer frequency, TF over GST control) |  | 1.02 fold enrichment (6-mer frequency, TF over GST control) |  | 1.04 fold enrichment (6-mer frequency, TF over GST control) |  | 1.05 fold enrichment (6-mer frequency, TF over GST control) |  |  |  |  | 1.08 fold enrichment (6-mer frequency, TF over GST control) | 1 fold enrichment (6-mer frequency, TF over GST control) | 1.07 fold enrichment (6-mer frequency, TF over GST control) | 1 fold enrichment (6-mer frequency, TF over GST control)
